These results are taken from PubChem BioAssay AID602449 (Sanford-Burnham Center for Chemical Genomics, 2012).

The structures appear in SMILES notation. About 5,000 (1.4%) of roughly 360,000 compounds were called active.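 How the source made its calls: active means inhibition of 50% or more, scaled per plate between neutral and stimulator controls; inactive means the rest.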 For the sample, actives were picked, then their nearest neighbours and some compounds at random.

This experiment can be described thus: blockers of Ca2+-induced mitochondrial swelling – biochemical, isolated mouse mitochondria, absorbance, primary screen (AID 602449).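 Further: 0% = DMSO wells given calcium and 100% = 1 mM EGTA wells.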 As to conditions: 30 min, at 10 µM, stronger effect = higher value.
In the case of `CCN(CC)CCOC(=O)c1cc2cc(COC)ccc2o1`, the inhibition was -3.6% (inactive).
As for `CCOc1cccc(=NC2CCCCC2)c2c(C)[nH]c(C)c12`, the inhibition is 62.7% (active).
Next, `O=C1C2CCN(CC2)C1(CO)CO`: -0.5% (inactive).
Turning to `O=c1c2ccccc2nc(-c2ccc(Cl)cc2Cl)n1-c1ccncc1`, the inhibition was 0.3% (inactive).
To `CCCCCCN=C(CC)c1c(O)n(CCCC)c(=O)[nH]c1=O` belongs 79.8% (active); to `CCN(CC)C(=O)c1ccc(NC(=O)c2sccc2-c2ccccc2)cc1`, 0.3% (inactive).
`COc1ccc(-c2nc(CS(=O)CC(=O)N3CCC4(CC3)OCCO4)c(C)o2)cc1` (stereo not given): the inhibition was 1% (inactive).
On to `O=C(CCCn1c(=O)[nH]c2cc(Cl)ccc2c1=O)N1CCC2(CC1)OCCO2`, for which the inhibition is 1.1% (inactive).
Consider `Cc1ccnc(-n2c(C)cc(/C=C3\C(=O)NC(=S)N(C)C3=O)c2C)c1`, for which the inhibition is 6.4% (inactive).
Regarding `CSc1ccc(C(=O)C2CCCN(Cc3ccn[nH]3)C2)cc1` (stereo not given), the inhibition is 1.7% (inactive).
Regarding `CCCCC(=O)N/N=C/c1c(O)n(CC)c(=S)n(CC)c1=O`, the inhibition was 58% (active).
For the compound `Cc1ccc(C2CN(C)CC2C(=O)c2ccc(F)cc2)cc1` (stereo not given), the inhibition is -0.4% (inactive).
To `CC(Cc1ccccc1)NCCC(c1ccccc1)c1ccccc1` (stereo not given) belongs 104% (active).
To `Cn1c(O)c(C=NCCCC(=O)O)c(=O)n(C)c1=O` belongs 1.1% (inactive).
For `O=C(NCC1=C(c2ccc3ccccc3c2)C[C@@H]2CC[C@H]1N2Cc1ccco1)c1cccs1`, the inhibition was -1.7% (inactive).
`COc1ccc2c(c1)[C@]13CCCCC1C(C2)N(C)CC3` (stereo not given in full): the inhibition is -3% (inactive).
Turning to `O=C(Nc1cccc2ccccc12)N1CCC2(CC1)OCCO2`, the inhibition is 0.6% (inactive).
Regarding `O=Cc1cn(Cc2ccc(F)cc2Cl)c2ccccc12`, the inhibition was 60.7% (active).
On to `CCCCn1c(O)c(C(CC)=NCc2ccco2)c(=O)[nH]c1=O`, for which the inhibition is -0.1% (inactive).
As to `C[C@H]1CN([C@@H](C)CO)C(=O)CCCn2nncc2CO[C@H]1CN(C)C(=O)Oc1ccccc1`, the inhibition is 0.9% (inactive).
For `Cc1ccsc1C(=O)C1CCCN(Cc2ccc(O)cc2)C1` (stereo not given), the inhibition was 0.1% (inactive).
`CCC(=NCCCO)c1c(O)n(-c2ccc(OC)cc2)c(=O)[nH]c1=O`: the inhibition was 2.3% (inactive).
In the case of `Cn1c(O)c(C=Nc2ccc3c(c2)CCC3)c(=O)n(C)c1=O`, the inhibition was -1.3% (inactive).
To `CC(=CCOc1ccc2ccc(=O)oc2c1)C1=CC(=O)C(C)(C)O1` belongs 1.5% (inactive).
For `CCCCCCCCCCCCn1ccc(=N)cc1`, the inhibition was 68.6% (active).
For the compound `O=C1/C(=C\c2ccc3c(c2)OCO3)N2CCC1CC2`, the inhibition was -0.8% (inactive).
`CCCCC(=O)N/N=C/c1c(O)n(CCC2=CCCCC2)c(=O)[nH]c1=O`: the inhibition was -4.5% (inactive).
Take `Cc1cccc(-n2c(O)c(C=NC34CN5CN(CN(C5)C3)C4)c(=O)[nH]c2=O)c1`: the inhibition was 2.5% (inactive).
Consider `CC(=O)NCC1=C(c2ccc3ccccc3c2)C[C@@H]2CC[C@H]1N2Cc1ccco1`, for which the inhibition was -0.6% (inactive).
As for `CCOc1ccc(C2SCC(=O)Nc3c2c(C)nn3C2CCOC(C)(C)C2)cc1` (stereo not given), the inhibition was 0.4% (inactive).
To `C=CCn1c(O)c(/C=N/N2CCOCC2)c(=O)[nH]c1=S` belongs -1.7% (inactive).
For the compound `c1ccc(C2NCc3ccccc3-n3cccc32)cc1` (stereo not given), the inhibition was 0.4% (inactive).
Turning to `COc1c(O)ccc2c1-c1c3c(cc4c1C(C2)N(C)CC4)OCO3` (stereo not given), the inhibition is -0.5% (inactive).
As to `COc1ccc(C2NCc3ccc4c(c3-n3cccc32)OCO4)cc1OC` (stereo not given), the inhibition is 68% (active).
Turning to `O=C(CN1CCCCC1)Nc1ccc(Br)cc1C(=O)c1ccccc1Cl`, the inhibition is 1.1% (inactive).
